Sampled rows, rich in hits. Any-hit rate of the full collection: about 1.3%.
S1P3 antagonist: S1P3 (human) receptor antagonism. CHO S1P3 NFAT-BLA reporter, FRET fluorescence, antagonist mode. inhibition, % at 4.98 µM. 170,000 compounds, 0.27% hits;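 active = inhibition above the plate cutoff, the mean inhibition of test wells on that plate plus 3 SD, cut at about 28% in these data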;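 note: cells challenged with S1P at its EC80 of 0.8 µM; blue over green emission ratio from cleaved BLA substrate after 4 h stimulation; 0% = S1P-stimulated wells and 100% = unstimulated DMSO-only wells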
Calpain2 inh: blocks pig calpain II enzyme activity; 220,000 compounds, 0.37% hits; inhibition, % at 16 µM; purified calpain II, fluorogenic peptide substrate, 30 min; AID 1236;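 active = inhibition above about 50%, limit read from the data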
S1P4 ag: human S1P4 receptor agonism; O95977; S1P4-expressing cell line, agonist reporter assay; activation, % at 4.98 µM; 220,000 compounds, 0.35% hits; in the data active = activation above about 11%;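 note: 0% = DMSO vehicle and 100% = reference agonist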
PERK inh: inhibitors of human PERK kinase. AID 1416. CHO PERK-DD fusion, SEAP luminescence translation reporter. Q9NZJ5. inhibition, % at 5.6 µM. 220,000 compounds, 0.17% hits;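 active = inhibition above the mean inhibition of all tested compounds plus 3 SD, set separately per screening campaign, cut at about 2.9% in these data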;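 note: PERK kinase domain activated by AP20187 dimerizer at 100 nM; 0% = DMSO with dimerizer and 100% = rapamycin at 8.4 µM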
S1P4 antagonist: antagonists of human S1P4 receptor; S1P4-expressing cells, antagonist mode, reporter read-out; 220,000 compounds, 0.26% hits; O95977; inhibition, % at 4.98 µM; in the data active = inhibition above about 29%;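 note: 0% = wells stimulated with agonist and 100% = vehicle wells without agonist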
S1P4 agonist cf: confirmation of human S1P4 receptor agonists; AID 1523; 740 compounds, 7% hits; shares compounds with S1P4 ag; activation, % at 4.98 µM; S1P4 agonist cell-based reporter assay; in the data active = activation above about 12%;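 note: 0% = vehicle and 100% = full reference agonist response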
S1P1 agonist: counter-screen for S1P4 agonists: agonists of human S1P1. activation, % at 4.98 µM. AID 1563. S1P1 agonist cell-based assay, activation. shares compounds with S1P4 ag. 740 compounds, 4% hits; in the data active = activation above about 21%;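 note: 0% = vehicle wells and 100% = reference agonist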
Target sequence (P21453 whole entry, looked up): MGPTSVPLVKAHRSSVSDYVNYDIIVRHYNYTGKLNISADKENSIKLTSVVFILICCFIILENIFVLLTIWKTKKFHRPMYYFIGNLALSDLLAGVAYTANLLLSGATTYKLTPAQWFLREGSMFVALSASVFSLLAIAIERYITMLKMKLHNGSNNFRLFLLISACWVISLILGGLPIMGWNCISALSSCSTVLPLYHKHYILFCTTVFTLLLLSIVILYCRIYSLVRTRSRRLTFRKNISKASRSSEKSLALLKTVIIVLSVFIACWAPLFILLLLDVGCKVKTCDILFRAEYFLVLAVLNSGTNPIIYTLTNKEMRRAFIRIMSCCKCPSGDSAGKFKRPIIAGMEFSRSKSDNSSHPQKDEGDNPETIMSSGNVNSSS
Active calls of the source: *; i = inactive; . = not tested or not shown; ! = not active in a repeat.

SMILES	S1P3 antagonist	Calpain2 inh	S1P4 ag	PERK inh	S1P4 antagonist	S1P4 agonist cf	S1P1 agonist
CCCNC(=O)Cn1nc([N+](=O)[O-])c([N+](=O)[O-])c1C	0.2	-5.9	14.5*	0.4	-12.2	-1.8	3.6
COc1ccc(Cc2c(O)nc(SCC(=O)NC(C)(C)C)[nH]c2=O)cc1	-6.3	-31.4	1.3	0.8	-27.9	.	.
CN(C(=S)NC(=O)Cc1ccccc1)c1ccccc1	1.4	-12.1	12.8*	1.0	-26.9	-2.0	-3.0
OCC(O)C1OC(Nc2ccc(Cl)cc2)C(O)C1O (stereo not drawn)	0.0	-4.6	71.5*	0.4	22.6	-0.9	10.5
CCn1c(C)c(P(c2ccccc2)c2ccccc2)[n+]2ccccc12	-10.6	-0.8	-2.1	1.3	1.5	.	.
COc1cccc(CC(NC(C)=O)C(=O)NC2CCN(c3c(Cc4ccccc4)c(C)nc4ncnn34)CC2)c1OC (stereo not drawn)	-6.7	-9.6	14.2*	0.8	-0.8	-2.6	-7.7
COc1ccc(/C=N/NC(=O)Cn2nnc3ccccc32)cc1OC	0.3	5.1	132.2*	0.2	-11.2	0.4	6.0
C/C(=N\N=C(N)N)c1ccc(Cl)c(Cl)c1	-21.8	6.2	1.7	0.2	7.5	.	.
Cc1ccccc1OCC(=O)Nc1nc2ccccc2[nH]1	4.7	18.4	21.0*	0.6	24.3	-0.8	3.8
O=[N+]([O-])c1cc(C(F)(F)F)cc([N+](=O)[O-])c1Sc1n[nH]c(C(F)(F)F)n1	-6.9	23.4	-0.3	1.1	4.0	.	.
CCn1c(SCc2ccc(C)cc2)nnc1C1CCN(S(=O)(=O)c2ccc(OC)cc2)CC1	.	2.8	-0.8	-0.6	-13.1	.	.
COc1ccccc1C(=O)c1cc2ccc(O)cc2oc1=O	-2.2	16.6	2.5	0.6	-19.5	.	.
CCn1cc(CNC(=O)/C=C/c2cnn(C)c2)c(C)n1	-28.6	15.2	35.6*	0.3	-13.5	-2.7	1.0
Cc1ccc(C(=O)O/N=C\c2ccc(N3CCOCC3)c([N+](=O)[O-])c2)cc1	.	-14.1	1.0	0.4	-8.3	.	.
Cn1c(-c2cc3ccc(OC(=O)C(C)(C)C)cc3oc2=O)nc2ccccc21	.	i	24.1*	0.1	7.1	18.4*	11.4
Cc1cc(NC(=O)C2C3C(=O)N(Cc4ccc(Cl)cc4)C(C(=O)NCc4ccccc4)C34C=CC2(C)O4)no1 (stereo not drawn)	.	-9.8	17.6*	-0.7	-14.9	-1.9	-5.7
COc1ccc2occ(C(=O)c3cccs3)c2c1	.	-11.6	165.8*	1.1	-8.5	-0.7	3.0
Nc1ccccc1SCC1CSc2nc3ccccc3c(=O)n21 (stereo not drawn)	-4.4	-19.6	14.1*	2.0	-2.1	-1.6	-8.6
O=[N+]([O-])c1ccccc1N/N=C\c1ccccc1Cl	.	-10.8	-1.0	-0.8	-35.6	.	.
CCCCNC(=O)CCn1c(=O)c2ccccc2n(Cc2ccc(F)cc2)c1=O	4.6	1.1	14.7*	0.5	-20.1	-2.5	0.6
CC1CCN(C(=O)COc2cccc3c2CCN(C)C3=O)CC1	-12.9	8.1	-0.6	-0.2	-15.1	.	.
CCN(CC)c1cc(C)c(C#N)c2nc3ccccc3n12	6.4	-122.7	-0.1	-0.3	3.9	.	.
O=[N+]([O-])c1cccnc1NCCc1ccccc1	9.1	10.2	1.3	0.4	-7.6	.	.
CCOC(=O)COc1cc([N+](=O)[O-])cc2cccnc12	-15.8	-21.2	0.6	0.3	9.2	.	.
CCn1c(C(=O)N2CCC(C(=O)NCc3cccs3)CC2)cc2sccc21	-7.3	10.3	-1.0	-0.7	-4.3	.	.
N#CC1=C(N)Oc2cc(N)ccc2C1C1CCCCC1 (stereo not drawn)	32.3	-10.7	13.8*	0.3	3.7	-1.4	-3.1
CCOC(=O)CS(=O)(=O)c1nc(-c2ccc(F)cc2)cc(C(F)(F)F)n1	9.6	-4.5	-1.4	0.4	1.6	.	.
COc1cc(C2NC(=O)C(C#N)=C(Nc3cccc(C)c3)S2)ccc1O (stereo not drawn)	-8.2	15.9	21.9*!	0.7	11.6	-0.2	0.9
Cc1cc(C(=O)NNS(=O)(=O)c2cccc(Cl)c2)nn1C(C)(C)C	0.6	3.7	-0.3	0.0	-6.2	.	.
S=c1[nH]nc([C@@H]2C[C@H]2c2ccccc2)n1-c1ccccc1Cl	-7.1	-10.5	0.6	0.5	-8.8	.	.

Screening results (PubChem)
